Results from article PMC7862700, “An all-to-all approach to the identification of sequence-specific readers for epigenetic DNA modifications on cytosine”.

Experiments:
Assay in all cases: DAPPL (digital affinity profiling via proximity ligation, sequencing); 10 mM Tris-HCl pH 7.5, 50 mM NaCl, 1 mM DTT, 4% glycerol, room temperature, 30 min; GST-TFs on glutathione beads, 16-mer random dsDNA library, 0.1% formaldehyde crosslink after washing; high values mean tight binding
FEV = biological target: T1, FEV (Homo sapiens, UniProt Q99581 1-238); details: protein: recombinant; tags: N-terminal GST; dsDNA, one strand shown
T1 sequence: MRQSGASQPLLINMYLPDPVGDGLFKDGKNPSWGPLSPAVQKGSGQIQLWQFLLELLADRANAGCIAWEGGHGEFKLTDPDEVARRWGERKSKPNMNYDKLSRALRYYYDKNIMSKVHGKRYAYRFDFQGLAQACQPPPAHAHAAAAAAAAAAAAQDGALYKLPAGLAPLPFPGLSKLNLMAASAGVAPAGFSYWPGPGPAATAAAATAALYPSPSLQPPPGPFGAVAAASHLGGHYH
Procedure, shortened: (§1)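 Human transcription factors fused to GST were expressed in yeast, captured on glutathione beads, given DNA barcodes and pooled with a GST-only negative control. Pools were incubated with 200 nmole of a 16-mer random double-stranded DNA library in Tris/NaCl/DTT/glycerol buffer at room temperature for 30 min. They were then washed, crosslinked with 0.1% formaldehyde, proximity-ligated (BsaI/T4 ligase, 1 h, 37 °C), PCR-amplified and sequenced on an Illumina NextSeq500. Binding signal is each 6-mer's read frequency for a factor divided by its frequency for the GST control.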

ETV5 = ETV5 (Homo sapiens, UniProt P41161 1-510); details: protein: recombinant; tags: N-terminal GST; dsDNA, one strand shown
Procedure, shortened: as §1

HSF1 = HSF1 (Homo sapiens, UniProt Q00613 1-529); details: protein: recombinant; tags: N-terminal GST; chain copies: 3; dsDNA, one strand shown
Procedure, shortened: as §1

SPIC = biological target: T2, SPIC (Homo sapiens, UniProt Q8N5J4 1-248); details: protein: recombinant; tags: N-terminal GST; dsDNA, one strand shown
T2 sequence: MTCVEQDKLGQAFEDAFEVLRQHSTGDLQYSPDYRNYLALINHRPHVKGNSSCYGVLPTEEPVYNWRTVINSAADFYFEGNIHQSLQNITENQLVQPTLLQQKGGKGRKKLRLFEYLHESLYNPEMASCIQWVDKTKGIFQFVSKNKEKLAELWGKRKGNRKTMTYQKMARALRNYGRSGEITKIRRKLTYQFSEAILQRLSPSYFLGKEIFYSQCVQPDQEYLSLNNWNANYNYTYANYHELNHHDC
Procedure, shortened: as §1

ELF4 = ELF4 (Homo sapiens, UniProt Q99607 1-663); details: protein: recombinant; tags: N-terminal GST; dsDNA, one strand shown
Procedure, shortened: as §1

ELK4 = biological target: T3, ELK4 (Homo sapiens, UniProt P28324-2 1-405); details: protein: recombinant; tags: N-terminal GST; dsDNA, one strand shown
T3 sequence: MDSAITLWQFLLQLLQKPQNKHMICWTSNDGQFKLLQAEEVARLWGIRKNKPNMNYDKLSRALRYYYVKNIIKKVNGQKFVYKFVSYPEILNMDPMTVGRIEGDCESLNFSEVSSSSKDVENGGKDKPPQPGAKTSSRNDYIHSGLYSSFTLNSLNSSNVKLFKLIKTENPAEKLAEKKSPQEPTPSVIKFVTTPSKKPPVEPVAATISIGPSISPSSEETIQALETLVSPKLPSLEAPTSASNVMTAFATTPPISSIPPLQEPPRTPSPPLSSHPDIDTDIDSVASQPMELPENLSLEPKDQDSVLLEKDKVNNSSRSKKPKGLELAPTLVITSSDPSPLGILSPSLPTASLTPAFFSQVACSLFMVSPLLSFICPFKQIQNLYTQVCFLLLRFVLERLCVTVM
Procedure, shortened: as §1

ETV2 = biological target: T4, ETV2 (Homo sapiens, UniProt O00321 1-342); details: protein: recombinant; tags: N-terminal GST; dsDNA, one strand shown
T4 sequence: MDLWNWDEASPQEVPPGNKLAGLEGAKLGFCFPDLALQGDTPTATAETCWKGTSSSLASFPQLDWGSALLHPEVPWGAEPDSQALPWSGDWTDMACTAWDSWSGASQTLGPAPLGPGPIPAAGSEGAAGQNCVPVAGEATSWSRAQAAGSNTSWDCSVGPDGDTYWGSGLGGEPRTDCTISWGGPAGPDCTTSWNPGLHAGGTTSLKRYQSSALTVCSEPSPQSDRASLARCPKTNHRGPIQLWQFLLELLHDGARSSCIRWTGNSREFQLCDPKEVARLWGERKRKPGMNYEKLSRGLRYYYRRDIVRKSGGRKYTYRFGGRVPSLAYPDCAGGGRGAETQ
Procedure, shortened: as §1

ELF3 = biological target: T5, ELF3 (Homo sapiens, UniProt P78545 1-371); details: protein: recombinant; tags: N-terminal GST; dsDNA, one strand shown
T5 sequence: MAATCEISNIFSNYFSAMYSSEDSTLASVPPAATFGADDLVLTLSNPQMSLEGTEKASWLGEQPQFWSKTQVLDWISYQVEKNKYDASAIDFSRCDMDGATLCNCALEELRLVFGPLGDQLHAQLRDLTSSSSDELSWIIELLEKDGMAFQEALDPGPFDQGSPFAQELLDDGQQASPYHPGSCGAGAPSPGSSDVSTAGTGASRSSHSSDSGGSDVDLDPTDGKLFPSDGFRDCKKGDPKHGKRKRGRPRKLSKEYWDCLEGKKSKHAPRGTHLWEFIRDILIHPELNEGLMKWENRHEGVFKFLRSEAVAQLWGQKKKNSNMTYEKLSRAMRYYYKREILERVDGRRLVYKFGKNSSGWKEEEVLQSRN
Procedure, shortened: as §1

CRX = CRX (Homo sapiens, UniProt O43186 1-299); details: protein: recombinant; tags: N-terminal GST; dsDNA, one strand shown
Procedure, shortened: as §1

ETV1 = ETV1 (Homo sapiens, UniProt P50549 1-477); details: protein: recombinant; tags: N-terminal GST; dsDNA, one strand shown
Procedure, shortened: as §1

ERF = biological target: T6, ERF (Homo sapiens, UniProt P50548 1-548); details: protein: recombinant; tags: N-terminal GST; dsDNA, one strand shown
T6 sequence: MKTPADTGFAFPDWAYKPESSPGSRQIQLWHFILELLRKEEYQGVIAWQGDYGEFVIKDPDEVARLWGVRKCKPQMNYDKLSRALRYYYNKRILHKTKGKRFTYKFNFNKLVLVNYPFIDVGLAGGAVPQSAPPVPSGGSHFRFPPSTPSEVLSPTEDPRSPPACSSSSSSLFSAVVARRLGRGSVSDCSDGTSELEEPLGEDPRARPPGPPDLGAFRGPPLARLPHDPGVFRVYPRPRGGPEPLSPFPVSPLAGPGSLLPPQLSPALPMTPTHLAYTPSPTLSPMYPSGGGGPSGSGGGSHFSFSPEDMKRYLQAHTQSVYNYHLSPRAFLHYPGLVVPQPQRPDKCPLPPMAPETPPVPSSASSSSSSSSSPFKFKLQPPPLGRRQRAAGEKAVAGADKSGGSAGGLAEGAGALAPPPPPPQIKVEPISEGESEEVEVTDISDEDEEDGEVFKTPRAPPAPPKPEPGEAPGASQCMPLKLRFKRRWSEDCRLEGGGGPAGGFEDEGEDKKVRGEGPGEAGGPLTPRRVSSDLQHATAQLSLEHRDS
Procedure, shortened: as §1

ETV3L = biological target: T7, ETV3L (Homo sapiens, UniProt Q6ZN32 1-361); details: protein: recombinant; tags: N-terminal GST; dsDNA, one strand shown
T7 sequence: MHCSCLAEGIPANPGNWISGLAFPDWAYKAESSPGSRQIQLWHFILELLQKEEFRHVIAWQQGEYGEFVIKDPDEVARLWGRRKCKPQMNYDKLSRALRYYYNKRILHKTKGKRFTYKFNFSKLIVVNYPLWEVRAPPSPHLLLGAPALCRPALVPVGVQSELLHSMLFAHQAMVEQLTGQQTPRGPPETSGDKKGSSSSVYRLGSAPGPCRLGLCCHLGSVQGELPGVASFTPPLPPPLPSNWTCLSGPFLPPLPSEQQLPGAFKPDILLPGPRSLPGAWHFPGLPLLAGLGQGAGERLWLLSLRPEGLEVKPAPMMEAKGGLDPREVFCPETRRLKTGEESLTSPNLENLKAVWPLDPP
Procedure, shortened: as §1

ETS2 = biological target: T8, ETS2 (Homo sapiens, UniProt P15036 1-469); details: protein: recombinant; tags: N-terminal GST; dsDNA, one strand shown
T8 sequence: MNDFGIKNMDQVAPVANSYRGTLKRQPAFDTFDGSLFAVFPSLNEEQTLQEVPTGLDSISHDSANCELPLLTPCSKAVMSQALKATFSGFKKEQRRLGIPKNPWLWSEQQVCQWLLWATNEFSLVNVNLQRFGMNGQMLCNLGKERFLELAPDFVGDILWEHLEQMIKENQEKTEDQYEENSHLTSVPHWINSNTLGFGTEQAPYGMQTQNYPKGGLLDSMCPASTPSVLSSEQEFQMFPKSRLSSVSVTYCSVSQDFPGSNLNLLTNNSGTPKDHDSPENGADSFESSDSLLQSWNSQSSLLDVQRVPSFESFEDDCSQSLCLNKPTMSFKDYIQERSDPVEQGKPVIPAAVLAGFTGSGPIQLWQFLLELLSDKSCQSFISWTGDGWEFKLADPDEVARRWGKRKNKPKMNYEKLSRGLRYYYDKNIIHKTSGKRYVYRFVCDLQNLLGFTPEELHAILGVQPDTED
Procedure, shortened: as §1

SPDEF = biological target: T9, SPDEF (Homo sapiens, UniProt O95238 1-335); details: protein: recombinant; tags: N-terminal GST; dsDNA, one strand shown
T9 sequence: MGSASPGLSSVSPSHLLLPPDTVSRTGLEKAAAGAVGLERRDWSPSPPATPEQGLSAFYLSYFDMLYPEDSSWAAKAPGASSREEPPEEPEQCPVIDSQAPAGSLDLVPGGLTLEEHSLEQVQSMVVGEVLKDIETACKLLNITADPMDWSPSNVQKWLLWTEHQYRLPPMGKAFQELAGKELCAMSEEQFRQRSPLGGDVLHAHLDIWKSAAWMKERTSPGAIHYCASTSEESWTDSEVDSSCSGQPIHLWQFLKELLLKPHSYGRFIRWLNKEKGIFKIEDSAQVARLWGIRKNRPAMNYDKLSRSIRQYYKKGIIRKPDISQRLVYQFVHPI
Procedure, shortened: as §1

ETV7 = biological target: T10, ETV7 (Homo sapiens, UniProt Q9Y603 1-341); details: protein: recombinant; tags: N-terminal GST; dsDNA, one strand shown
T10 sequence: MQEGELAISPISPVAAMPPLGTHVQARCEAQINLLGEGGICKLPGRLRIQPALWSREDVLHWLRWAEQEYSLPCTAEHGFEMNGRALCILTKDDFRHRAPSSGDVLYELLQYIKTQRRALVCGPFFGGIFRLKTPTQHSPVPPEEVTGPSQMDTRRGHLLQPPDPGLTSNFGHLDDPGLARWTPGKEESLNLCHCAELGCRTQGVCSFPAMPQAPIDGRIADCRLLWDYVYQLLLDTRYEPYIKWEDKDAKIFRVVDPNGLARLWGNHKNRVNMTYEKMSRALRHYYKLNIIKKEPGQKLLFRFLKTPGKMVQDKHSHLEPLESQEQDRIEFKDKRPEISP
Procedure, shortened: as §1

ELF5 = biological target: T11, ELF5 (Homo sapiens, UniProt Q9UKW6-2 1-255); details: protein: recombinant; tags: N-terminal GST; dsDNA, one strand shown
T11 sequence: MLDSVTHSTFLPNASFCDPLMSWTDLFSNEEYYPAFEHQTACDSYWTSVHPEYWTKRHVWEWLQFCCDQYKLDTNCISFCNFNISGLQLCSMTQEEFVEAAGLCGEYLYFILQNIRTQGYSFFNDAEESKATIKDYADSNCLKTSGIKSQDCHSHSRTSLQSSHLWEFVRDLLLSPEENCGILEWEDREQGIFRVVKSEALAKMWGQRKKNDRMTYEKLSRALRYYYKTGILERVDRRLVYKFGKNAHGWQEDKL
Procedure, shortened: as §1

ETV3 = biological target: T12, ETV3 (Homo sapiens, UniProt P41162-2 1-143); details: protein: recombinant; tags: N-terminal GST; dsDNA, one strand shown
T12 sequence: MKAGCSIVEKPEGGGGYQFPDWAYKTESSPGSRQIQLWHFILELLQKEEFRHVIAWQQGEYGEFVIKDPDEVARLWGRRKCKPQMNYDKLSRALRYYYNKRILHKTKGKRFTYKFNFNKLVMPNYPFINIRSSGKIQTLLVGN
Procedure, shortened: as §1

ETV6 = ETV6 (Homo sapiens, UniProt P41212 1-452); details: protein: recombinant; tags: N-terminal GST; dsDNA, one strand shown
Procedure, shortened: as §1

Sequence of ETV6 (P41212 whole entry): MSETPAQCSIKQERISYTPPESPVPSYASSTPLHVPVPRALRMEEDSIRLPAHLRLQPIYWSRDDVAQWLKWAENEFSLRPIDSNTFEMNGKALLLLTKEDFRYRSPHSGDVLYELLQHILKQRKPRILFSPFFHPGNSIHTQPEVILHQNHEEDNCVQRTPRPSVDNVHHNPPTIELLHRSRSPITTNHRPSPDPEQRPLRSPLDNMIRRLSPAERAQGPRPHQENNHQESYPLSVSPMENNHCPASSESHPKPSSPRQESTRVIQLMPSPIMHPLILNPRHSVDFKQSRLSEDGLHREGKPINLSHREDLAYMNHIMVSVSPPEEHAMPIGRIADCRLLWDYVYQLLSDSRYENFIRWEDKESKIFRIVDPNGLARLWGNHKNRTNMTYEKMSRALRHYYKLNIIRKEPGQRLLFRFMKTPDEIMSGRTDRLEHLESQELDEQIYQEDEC
Sequence of ETV1 (P50549 whole entry): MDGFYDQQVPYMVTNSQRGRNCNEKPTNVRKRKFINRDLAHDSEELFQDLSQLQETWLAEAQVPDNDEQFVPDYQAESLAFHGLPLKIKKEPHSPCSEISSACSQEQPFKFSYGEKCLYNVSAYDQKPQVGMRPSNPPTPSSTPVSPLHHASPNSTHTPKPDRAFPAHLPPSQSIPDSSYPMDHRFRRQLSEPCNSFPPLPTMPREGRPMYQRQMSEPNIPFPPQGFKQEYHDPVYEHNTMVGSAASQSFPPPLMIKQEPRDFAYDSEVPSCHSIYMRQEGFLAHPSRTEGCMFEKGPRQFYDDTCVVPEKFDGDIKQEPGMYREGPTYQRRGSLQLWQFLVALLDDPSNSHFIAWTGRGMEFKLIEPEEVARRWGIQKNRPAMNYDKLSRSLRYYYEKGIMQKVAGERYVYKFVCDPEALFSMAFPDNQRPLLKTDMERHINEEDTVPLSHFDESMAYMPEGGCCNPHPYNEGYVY
Sequence of ELF4 (Q99607 whole entry): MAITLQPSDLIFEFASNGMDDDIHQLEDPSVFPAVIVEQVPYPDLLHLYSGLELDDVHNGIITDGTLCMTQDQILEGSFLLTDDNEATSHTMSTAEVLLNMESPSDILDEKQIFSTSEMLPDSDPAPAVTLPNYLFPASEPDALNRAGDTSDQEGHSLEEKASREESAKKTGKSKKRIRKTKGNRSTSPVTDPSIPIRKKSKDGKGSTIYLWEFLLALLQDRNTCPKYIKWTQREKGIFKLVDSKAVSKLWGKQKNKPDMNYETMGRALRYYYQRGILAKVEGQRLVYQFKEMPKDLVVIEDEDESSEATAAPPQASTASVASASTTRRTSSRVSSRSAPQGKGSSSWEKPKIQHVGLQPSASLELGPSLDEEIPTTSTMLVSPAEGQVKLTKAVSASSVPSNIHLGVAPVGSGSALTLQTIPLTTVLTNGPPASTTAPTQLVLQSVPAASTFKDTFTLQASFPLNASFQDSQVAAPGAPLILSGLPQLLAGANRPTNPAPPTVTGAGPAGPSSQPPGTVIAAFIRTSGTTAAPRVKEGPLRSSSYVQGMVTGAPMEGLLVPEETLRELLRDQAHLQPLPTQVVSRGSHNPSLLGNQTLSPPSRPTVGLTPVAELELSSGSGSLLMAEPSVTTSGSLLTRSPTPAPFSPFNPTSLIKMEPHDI
Sequence of CRX (O43186 whole entry): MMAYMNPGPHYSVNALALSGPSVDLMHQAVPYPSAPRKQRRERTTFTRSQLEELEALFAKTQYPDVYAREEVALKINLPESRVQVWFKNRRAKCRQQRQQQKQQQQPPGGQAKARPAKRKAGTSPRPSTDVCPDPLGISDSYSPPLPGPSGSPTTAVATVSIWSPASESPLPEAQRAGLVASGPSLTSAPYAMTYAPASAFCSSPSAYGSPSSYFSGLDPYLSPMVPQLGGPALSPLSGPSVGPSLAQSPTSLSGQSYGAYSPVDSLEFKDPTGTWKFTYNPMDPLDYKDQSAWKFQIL
Sequence of HSF1 (Q00613 whole entry): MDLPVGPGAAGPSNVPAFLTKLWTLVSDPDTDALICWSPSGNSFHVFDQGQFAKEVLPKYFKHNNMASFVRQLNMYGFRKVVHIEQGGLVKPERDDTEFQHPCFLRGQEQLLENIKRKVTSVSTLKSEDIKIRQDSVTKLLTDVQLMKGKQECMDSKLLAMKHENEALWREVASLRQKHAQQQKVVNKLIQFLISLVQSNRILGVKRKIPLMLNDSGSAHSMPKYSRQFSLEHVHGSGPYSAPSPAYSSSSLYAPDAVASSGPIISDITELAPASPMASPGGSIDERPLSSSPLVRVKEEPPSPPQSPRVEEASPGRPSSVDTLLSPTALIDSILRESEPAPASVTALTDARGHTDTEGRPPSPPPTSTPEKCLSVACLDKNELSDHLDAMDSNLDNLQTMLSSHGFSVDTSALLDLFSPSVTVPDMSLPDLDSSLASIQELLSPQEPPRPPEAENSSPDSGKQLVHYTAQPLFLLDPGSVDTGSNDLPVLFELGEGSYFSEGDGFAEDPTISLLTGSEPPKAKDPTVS
Sequence of ETV5 (P41161 whole entry): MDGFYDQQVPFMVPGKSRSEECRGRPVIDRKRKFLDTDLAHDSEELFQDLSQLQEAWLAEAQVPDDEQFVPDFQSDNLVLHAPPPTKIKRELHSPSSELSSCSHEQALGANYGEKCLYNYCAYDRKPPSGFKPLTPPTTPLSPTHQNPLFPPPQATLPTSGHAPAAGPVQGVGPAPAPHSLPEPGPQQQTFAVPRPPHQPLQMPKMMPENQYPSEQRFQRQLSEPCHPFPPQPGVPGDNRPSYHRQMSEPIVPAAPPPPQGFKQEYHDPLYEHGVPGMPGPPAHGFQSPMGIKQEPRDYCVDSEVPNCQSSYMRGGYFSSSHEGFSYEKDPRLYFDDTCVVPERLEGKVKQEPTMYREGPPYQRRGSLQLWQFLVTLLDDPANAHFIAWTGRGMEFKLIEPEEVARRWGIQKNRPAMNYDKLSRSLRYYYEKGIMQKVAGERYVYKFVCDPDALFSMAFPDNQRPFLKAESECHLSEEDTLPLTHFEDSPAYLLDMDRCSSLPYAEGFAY

ATGATA was tested, and the binding signal (FEV) was 1.25 fold enrichment (6-mer frequency, TF over GST control), the binding signal (ETV5) was 1.17 fold enrichment (6-mer frequency, TF over GST control) and the binding signal (HSF1) was 1.23 fold enrichment (6-mer frequency, TF over GST control). For the same sequence, the binding signal (SPIC) was 1.07 fold enrichment (6-mer frequency, TF over GST control), the binding signal (ELF4) was 1.26 fold enrichment (6-mer frequency, TF over GST control) and the binding signal (ELK4) was 1.27 fold enrichment (6-mer frequency, TF over GST control). For the same sequence, the binding signal (ETV2) was 1.2 fold enrichment (6-mer frequency, TF over GST control), the binding signal (ELF3) was 1.21 fold enrichment (6-mer frequency, TF over GST control) and the binding signal (CRX) was 1.39 fold enrichment (6-mer frequency, TF over GST control). For the same sequence, the binding signal (ETV1) was 1.17 fold enrichment (6-mer frequency, TF over GST control), the binding signal (ERF) was 1.21 fold enrichment (6-mer frequency, TF over GST control) and the binding signal (ETV3L) was 1.22 fold enrichment (6-mer frequency, TF over GST control). The binding signal (ETS2) was 1.17 fold enrichment (6-mer frequency, TF over GST control), the binding signal (SPDEF) was 1.22 fold enrichment (6-mer frequency, TF over GST control) and the binding signal (ETV7) was 1.16 fold enrichment (6-mer frequency, TF over GST control). The binding signal (ELF5) was 1.23 fold enrichment (6-mer frequency, TF over GST control), the binding signal (ETV3) was 1.2 fold enrichment (6-mer frequency, TF over GST control) and the binding signal (ETV6) was 1.18 fold enrichment (6-mer frequency, TF over GST control).
